# Source: the OligoGym collection
# Target: DEF6
# Test: pooled miR-30 sensor sort-seq; sequence = guide strand
# Conditions: shRNA
# Note: reference of the scale not given here.
row,Sequence,sensor-assay potency score (higher = more potent)
1,TGACCGGACGCTTATCTCCAGG,-1.34
2,TTCAGCTGCATCAACTGCTTCA,0.367
3,TTGTGTAGGGACGTCTTCCCCT,-0.678
4,TTCATCTGGACATTCCAGTGTT,0.421
5,TCTTCCAGCAGTCTGGTCTGAG,-0.41
6,TTGTCCAGGATGTACTTGTTGA,-0.794
7,AAGAGCTCCAGGAACTGCCAGA,-0.993
8,TTAGGGAGGAGTCACGGTGGGC,-1.27

# Target: DEK
# Test: as above
# Conditions: shRNA
row,Sequence,sensor-assay potency score (higher = more potent)
1,TTCTTTATCTTCATCATCTGAA,0.212
2,TAGATTTCTAAGTTCATCGGTT,0.499
3,TTTAACTCTTCATCTGTAGGGG,0.332
4,TTAACTCTTCATCTGTAGGGGG,0.319
5,TAGTTCACTATTTACACCTGAT,-0.118
6,TTTCCTTTAACTCTTCATCTGT,0.131
7,ATCATCTGAAGACTCTTCCTTG,-0.474
8,TAACTCTTCATCTGTAGGGGGT,0.328
9,TTTGGAACTGTTTTGATTCTTC,0.827
10,TTTTACTTTTAGAAGTAGCTTT,0.164
11,TTAATGAGGACACAGTGCCTGG,-0.975
12,TTATTGTTTCCTTTAACTCTTC,-0.171

# Target: DENND3
# Test: as above
# Conditions: shRNA
row,Sequence,sensor-assay potency score (higher = more potent)
1,TTATCAGAACTAAACCGTCGGC,-0.359
2,TAGAGCAGCACGTCCACCGCTT,0.371
3,TTCCACACCAGCACCATGCCGT,-0.0924
4,TAGATGACGGAGTCTTCCGAGC,-1.16
5,TATCAGAACTAAACCGTCGGCT,0.0696
6,TTATCGTCCGTGGACTTGGAGT,-1.3
7,TTGAACACGGTCACCTTGCCTT,-0.0431
8,TTGTAGAAATCTTTGAATGTTT,-1.03
9,TTGGACTTAGAAGCATTCCATT,-1.49
10,TATTTATCAGAACTAAACCGTC,-0.811
11,TAAATGATTCTTTACATCCCTG,-0.0961
12,TTGATGATGTAGATGACGGAGT,-0.511

# Target: DEXI
# Test: as above
# Conditions: shRNA
row,Sequence,sensor-assay potency score (higher = more potent)
1,TAGTACAGGATCAGCACATTGA,-0.394
2,TAACGTGGCACTCACCAGCATG,-1.35
3,TACAGGATCAGCACATTGACGA,0.243
4,TTAAGTAGGCACAACACTCATA,-0.271
5,TAGAGGGCAGCAGCGGCGGCGG,-1.83
6,TAAACATCCATCGCAGCTGCAA,-0.291
7,AATCTCTCTTCCACTCTCCTGG,-0.0495
8,TAACCTGAAATGAAGGAGCGAG,-0.355
